GBA activity – Glucocerebrosidase; Potency, µM; purified enzyme, resorufin glucoside fluorescence (screen aimed at inhibitors), 20 min; 48,000 tested, 1.1% active; Lysosomal acid glucosylceramidase (Homo sapiens), P04062; in the data active = potency below about 15 µM; inconclusive = mostly about 16 µM to 33 µM;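 note: potency is the fitted concentration of half-maximal effect; the screen sought inhibitors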
Target sequence (P04062 whole entry, looked up): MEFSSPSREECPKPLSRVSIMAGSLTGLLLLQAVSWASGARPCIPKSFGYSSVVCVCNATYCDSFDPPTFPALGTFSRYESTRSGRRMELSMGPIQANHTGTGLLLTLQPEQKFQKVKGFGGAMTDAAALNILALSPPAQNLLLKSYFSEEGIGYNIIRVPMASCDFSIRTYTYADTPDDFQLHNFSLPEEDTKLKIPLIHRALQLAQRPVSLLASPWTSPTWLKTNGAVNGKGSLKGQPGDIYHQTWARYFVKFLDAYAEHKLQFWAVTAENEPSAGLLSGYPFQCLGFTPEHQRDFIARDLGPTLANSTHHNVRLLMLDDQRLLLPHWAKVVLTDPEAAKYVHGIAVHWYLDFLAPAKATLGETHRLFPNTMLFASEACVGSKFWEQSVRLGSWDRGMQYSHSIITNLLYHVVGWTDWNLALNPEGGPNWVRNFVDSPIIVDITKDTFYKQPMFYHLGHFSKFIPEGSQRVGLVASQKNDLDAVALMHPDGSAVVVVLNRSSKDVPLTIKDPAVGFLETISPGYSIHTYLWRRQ
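Normal human glucocerebrosidase (0.2 nM final) was assayed with resorufin β-D-glucopyranoside (30 uM final) in 50mM citric acid/KH2PO4, 10mM sodium taurocholate, 0.01% tween-20, pH 5.9. Compounds were titrated; fluorescence (Ex 548, Em 600) read after 20 min at RT.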
Luciferase inh – qHTS Assay for Inhibitors of Firefly Luciferase. Potency, µM (top dose mostly 57.1 µM), for the others: at the top dose activity change, negative = inhibition, usual class: inhibitors. 72,000 tested, 2.2% active. Luciferin 4-monooxygenase (Photinus pyralis), P08659. purified firefly luciferase, luminescence, 8 min; note: potency is the fitted concentration of half-maximal effect; % is set by controls: 0 for no effect and ±100 for the full control effect; nearly all actives have a fitted effect of over 40% in size
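Titration-based qHTS; buffer 50 mM imidazole pH 7.2, 50 mM KCl, 7 mM MgCl2, 10 uM ATP, 0.01% Tween 20, 0.05% BSA; luciferase/luciferin detector mix added after compound; 8 min, ambient; luminescence.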
HEK293 cAMP ctrl – qHTS Assay for Agonists of the Thyroid Stimulating Hormone Receptor: Activators of Intracellular cAMP Concentrations in Parental HEK 293; Potency, µM (doses to about 57.1 µM), for inactives: at the top dose activation, most hits filed as activators; AID 938, 2007; 73,000 tested, 2.5% active; parental HEK293 CNG cAMP sensor, membrane potential fluorescence; note: potency is the fitted concentration of half-maximal effect; % of control where 0% means no effect; nearly all actives have a fitted effect of over 55% in size
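Parental HEK 293 cells stably expressing a modified CNG channel (no TSHR) report cAMP rise as membrane depolarization. Membrane potential dye with 100 uM RO 20-1724 was loaded for 60 min at room temperature, then compound added for 30 min; fluorescence read at 590 nm.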
TSHR ag – qHTS Assay for Agonists of the Thyroid Stimulating Hormone Receptor; Potency, µM (highest dose often 57.1 µM), inactives show top-dose activation, usual class: activators; 73,000 tested, 0.48% active; AID 926, 2007; HEK293-CNG-TSHR cells (CNG channel as cAMP sensor), membrane potential dye, cAMP; Thyrotropin receptor (Homo sapiens), P16473; active = well fitted activation curve with a large enough effect in the main read-out, with a control signal flat, not every such curve was filed as active; inconclusive = small, poorly fitted or top-dose-only effect, or a change in a side signal; inactive = no such curve, though single readings can be large or run the other way; % of control where 0% means no effect;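 note: the control signal comes from parental cells without the receptor; potency is the fitted concentration of half-maximal effect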
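HEK 293 cells stably expressing TSHR and a cAMP-gated CNG channel; parental CNG-only cells as counterscreen. Cells preloaded 60 min with membrane potential dye plus 100 uM RO 20-1724, then compound 30 min; fluorescence read at 590 nm.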
PK Bst – Pyruvate Kinase; purified pyruvate kinase, luminescence ATP production; ribose 5-phosphate activator present at AC10; Potency, µM; 51,000 tested, 1.2% active; AID 361, 2006; in the data active = potency below about 11 µM; inconclusive = mostly about 12 µM to 25 µM;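 the screen sought inhibitors and activators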;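 note: potency is the fitted concentration of half-maximal effect; scaled between full activation by ribose 5 phosphate and full inhibition by luteolin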
HEK293 cAMP cnt – Confirmation Concentration-Response Assay for Agonists of the Thyroid Stimulating Hormone Receptor: Activators of Intracellular cAMP Concentrations in Parental HEK 293. shares compounds with TSHR ag. parental HEK293 CNG biosensor, cAMP membrane potential fluorescence. activity change, negative = inhibition, % at 32.9 µM. 150 tested, under 10 active
Numbers without * were called inactive; i = inactive; u = inconclusive; x = no result shown; [ ] = dose if it differs, or a comment. The list is not random: actives were taken first. Their share in the collection is about 5.8%. Unless noted, calls come from the whole dose curve; as a rule, active = well fitted curve in the direction sought with a large enough effect; inconclusive = small, poorly fitted or top-dose-only effect, or another doubt; inactive = no such curve, though single readings can be large; an effect the other way counts as inactive or inconclusive.

SMILES	GBA activity	Luciferase inh	HEK293 cAMP ctrl	TSHR ag	PK Bst	HEK293 cAMP cnt
C=Cc1c(C)c2cc3nc(cc4[nH]c(cc5nc(cc1[nH]2)C(C)=C5CCC(=O)O)c(CCC(=O)OC)c4C)[C@@]1(C)C3=CC=C(C(=O)OC)[C@H]1C(=O)OC (tested in a mixture with another compound)	x	-4%[25.5 µM]	-19%[25.6 µM]	-7%[25.6 µM]	x	x
Cc1ccccc1-c1ccc2ncnc(NC3CC3)c2c1	x	1%[2.29 µM]	u	u	x	x
CN1C(=O)N(C)C2(c3ccccc3)Nn3c(s/c(=C/c4ccco4)c3=O)=NC12c1ccccc1 (stereo not given)	x	3%	4%	1.6µM*	>57	-1
CC(=O)CC(=O)[C@@]1(O)CC[C@@H]2[C@@H]3C=C(C)C4=CC(=O)CC[C@@H]4[C@H]3CC[C@]21C	x	2%[25.5 µM]	14%[25.6 µM]	1%[25.6 µM]	x	x
Cc1ccccc1NC(=O)CSc1nc2c(c(-c3ccco3)c1C#N)CCCC2	>77	1%	28%	x	>57	x
COc1cc(OC)cc(C(=O)N2c3ccc(F)cc3CCC2C)c1 (stereo not given)	>77	-1%	30%	13µM*	>57	12
COC(=O)c1cc(NC2c3ccccc3C(=O)N2c2cccnc2)cc(C(=O)OC)c1 (stereo not given)	x	-2%	15%	16µM*	x	18
COC(=O)C1=C(C)OC(N)=C(C#N)C1C1CCCCC1 (stereo not given)	>77	1%	25%	13µM*	>57	16
COCCNC(=O)c1ccccc1NC(=O)COc1ccccc1	>77	0%	0%	6%	>57	x
COCCNC(=O)C(c1ccccc1)N(Cc1cccs1)C(=O)Cn1nnc2ccccc21 (stereo not given)	>77	2%	30%	13µM*	>57	7
CC(C)c1nnc(NC(=O)CCC(=O)NCc2ccc3c(c2)OCO3)s1	x	3%	-6%	3%	>57	15[25.6 µM]
CCN(CC)C(=O)c1csc(Nc2ccc(C)cc2)n1	x	-2%	-8%	-3%	>57	x
CC(C)=CCC/C(C)=C/CO/N=C1/C[C@@H](O)[C@@H](O)[C@@H]2[C@@H]3C(=O)N([C@@H](C)c4ccccc4)C(=O)[C@H]3CC[C@H]12	x	0%[11.4 µM]	-7%[11.4 µM]	25%[11.4 µM]	x	x
CC(C)CN1CCCC2(CCN(C(=O)c3cnccn3)CC2)C1	x	0%[11.4 µM]	4%	1%	x	x
Cc1noc(C)c1-c1cncnc1NCCN1CCOCC1	x	1%[2.29 µM]	-3%	2%	x	x
O=C(CSc1nc2scc(-c3ccco3)c2c(=O)n1-c1ccccc1)N1CCOCC1	u	-8%	23%	16µM*	>57	7
O=C1c2ccccc2C(O)(O)[C@@]1(O)[C@]1(O)C(=O)c2ccccc2C1(O)O	x	1%[11.4 µM]	6%[11.4 µM]	1%[11.4 µM]	x	x
COc1ncc2nc(-c3cccs3)c(=O)n(CCc3ccccc3)c2n1	x	0%[11.4 µM]	19%	10%	x	x
COCCn1c(=O)c(-c2cccs2)nc2cnc(Oc3ccccc3)nc21	x	1%[11.4 µM]	12%	x	x	x
COC(=O)C1=C(C)NC(C)=C(C(=O)OC)C1c1ccc(OC(=O)c2ccco2)cc1	x	3%	9%	20µM*	x	-9
COc1c2c(c3c(c1CCC(=O)O)OC(C)(C)C=C3)OC(C)(C)C=C2	x	1%[11.4 µM]	-6%[11.4 µM]	1%[11.4 µM]	x	x
COc1ccc(-n2c(=O)cnc3cnc(Oc4ccccc4)nc32)cc1	x	2%[11.4 µM]	u	u	x	x
CCN(CC)S(=O)(=O)c1ccc(Cl)c(C(=O)NC2CCCC2)c1	x	3%	51%	x	x	u
O=C1Nc2ccccc2[C@]1(O)Cc1ccccn1	x	3%[11.4 µM]	-3%[11.4 µM]	-3%[11.4 µM]	x	x
